The entries come from a sample that favours hits as a whole.
EZH2 inh: EZH2 (human) methyltransferase inhibition; Q15910; PRC2 H3K27 methylation, DELFIA TRF, 1 h; inhibition, % at 12.5 µM; 57,000 tested, 0.35% active; AID 651548;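 active = mean inhibition of replicates at least 50% and every single replicate also reaching 50%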;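 also: dimethyl H3K27 on biotinylated H3 21-44 peptide detected by antibody; plate controls were median neutral control wells for no effect and median positive control wells for full effect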
Target sequence (Q15910 whole entry, looked up): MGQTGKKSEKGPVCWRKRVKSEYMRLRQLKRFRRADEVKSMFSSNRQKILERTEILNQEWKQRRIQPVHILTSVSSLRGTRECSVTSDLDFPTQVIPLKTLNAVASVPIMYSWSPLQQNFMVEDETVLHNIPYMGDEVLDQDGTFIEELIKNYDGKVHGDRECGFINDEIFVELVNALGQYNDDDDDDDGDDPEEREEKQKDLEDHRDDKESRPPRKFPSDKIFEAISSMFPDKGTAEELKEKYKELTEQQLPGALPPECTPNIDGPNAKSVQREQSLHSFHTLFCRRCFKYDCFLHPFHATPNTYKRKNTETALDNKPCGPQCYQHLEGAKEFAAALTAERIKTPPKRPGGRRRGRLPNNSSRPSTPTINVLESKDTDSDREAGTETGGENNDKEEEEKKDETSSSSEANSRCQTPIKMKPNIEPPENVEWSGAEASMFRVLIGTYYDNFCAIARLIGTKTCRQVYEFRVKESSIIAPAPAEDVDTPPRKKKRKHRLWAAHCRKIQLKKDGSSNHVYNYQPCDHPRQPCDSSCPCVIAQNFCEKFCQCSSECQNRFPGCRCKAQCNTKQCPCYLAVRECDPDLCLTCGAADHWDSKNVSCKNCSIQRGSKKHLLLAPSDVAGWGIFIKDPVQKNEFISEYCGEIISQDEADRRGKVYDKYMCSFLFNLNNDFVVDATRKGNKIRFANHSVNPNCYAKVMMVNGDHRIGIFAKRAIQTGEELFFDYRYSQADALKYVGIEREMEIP
An asterisk follows results filed as active.

SMILES | EZH2 inh
C=CC1CN2CCC1CC2C(OC(=O)c1ccco1)c1ccnc2ccccc12 (stereo unspecified) | -6.9
CC(CCc1ccc(O)cc1)O[C@@H]1O[C@H](CO[C@H]2OC[C@](O)(CO)[C@H]2O)[C@@H](O)[C@H](O)[C@H]1O (stereo partly specified) | 93.6*
Cc1ccnc(NC(c2ccccc2[N+](=O)[O-])c2ccc3ccc(C)nc3c2O)c1 (stereo unspecified) | -14.7
CC(C)=CCCN1CCC(NC(=O)[C@](O)(c2ccccc2)C2CCCC2)CC1 | -0.6
CCCCC/C=C/C/C=C/C/C=C/C/C=C/CCCC(=O)NCCCC(=O)O | 81.1*
Cc1c(O)c(C(=O)O)c(O)c2c1[C@H](C)[C@@H](C)OC2=O | -26.4
O=C(O)C1C2CCC(O2)C1C(=O)NCCc1ccccc1 (stereo unspecified) | -15.2
Fc1ccc(Sc2c(F)c(F)nc(N3CCNCC3)c2F)cc1 | -9.6
CCCCC/C=C\C/C=C\C/C=C\C/C=C\CCCC(=O)NCCO | 16.2
COc1cc2cc(c1Cl)N(C)C(=O)CC(OC(=O)C(C)C)C1(C)OC1C(C)C1CC(O)(NC(=O)O1)C(OC)/C=C/C=C(/C)C2 (stereo unspecified) | 5.8
N#CC(O[C@@H]1O[C@H](CO)[C@@H](O)[C@H](O)[C@H]1O)c1ccccc1 (stereo partly specified) | 97.0*
O=c1ccc2cc(OC3O[C@H](CO)[C@@H](O)[C@H](O)[C@H]3O)c(O)cc2o1 (stereo partly specified) | 17.6
Cc1cc(C(F)F)n2nc(C(=O)Nc3ccc(Cl)cc3C(=O)c3ccccc3)nc2n1 | -0.4
Cc1ccc(-n2c(CNCc3cccnc3)nc3ccccc3c2=O)cc1 | -4.9
CCCCC/C=C\C/C=C\C/C=C\C/C=C\CCCC(=O)NCC(=O)O | 2.6

Source: PubChem BioAssay (Broad Institute)
